Assay results from PubChem BioAssay AID1259343 (VanderVen Lab, College of Veterinary Medicine, Cornell …, 2017).
The campaign covered roughly 6,200 compounds. About 2,900 (47%) were called active. Rule as the data show it: active = inhibition above about 50%; inactive = the rest. The set was probably picked from earlier hits. The list shows a part of the results.

Experiment: Mycobacterium tuberculosis growth inhibition, primary screen (AID 1259343)
Conditions: inhibition: at 10 µM, stronger effect = higher value; outcome: 10 uM

Row | Structure (SMILES) | inhibition
1 | O=c1nc(SC/C=C/c2ccccc2)nc2ccccn12 | -19.1% (inactive)
2 | CC(C)(C)c1ccc(C=NOCc2ccc([N+](=O)[O-])cc2)cc1 | -20.2% (inactive)
3 | CC(C)c1cc(=O)[nH]c(-n2nc(-c3cccs3)cc2NC(=O)c2cccc(F)c2)n1 | 99.2% (active)
4 | C#CCN(CC=C)Cc1nc(-c2ccc(Cl)cc2)oc1C | 14.8% (inactive)
5 | O=C(NCCc1ccc(C(F)(F)F)cc1)C1=COCCO1 | 28.4% (inactive)
6 | COC(=O)c1ccc(-c2noc(CN(C)Cc3cccc(-n4cccn4)c3)n2)cc1 | 50.6% (active)
7 | CCc1c(C)nc(-n2nc(C)cc2NC(=O)c2cccc(OC)c2)[nH]c1=O | 102% (active)
8 | c1ccc(-c2cnnc(N3CCCCCCC3)n2)cc1 | 48.8% (inactive)
9 | CCCOC1CCCN(Cc2nc(-c3cccc(Cl)c3)no2)C1 (centres undefined) | 68.8% (active)
10 | CC(C)c1ccc(CCNC(=O)CNc2ccc(C#N)c(Cl)c2)cc1 | 2.06% (inactive)
11 | Cc1ccc(Oc2ccc3c(C4CC4)noc3n2)cc1F | 64.9% (active)
12 | N#Cc1sc(-c2cccc(Cl)c2)cc1N | 42.5% (inactive)
13 | C=CCN=c1scc(-c2ccc(C)cc2)n1N=C(C)c1cccnc1 | 84.7% (active)
14 | O=C(CSc1nnc(SCc2ccccc2)s1)NN=Cc1ccc([N+](=O)[O-])cc1 | 83.1% (active)
15 | C[CH2][Hg][S]c1ccccc1C(=O)O | 102% (active)
16 | O=C(NCCc1ccc(C(F)(F)F)cc1)NCCc1cccs1 | 31.3% (inactive)
17 | COc1ccc(Cl)cc1NCC(=O)N1CCc2sccc2C1 | 83.7% (active)
18 | CCN=c1scc(-c2ccc3c(c2)OCCO3)n1N=Cc1cc(C)ccc1C | 87.5% (active)
19 | CN=c1scc(-c2ccco2)n1N=Cc1sccc1C | 42.1% (inactive)
20 | O=c1[nH]c2ccc(-c3csc(-c4ccc(F)cc4)n3)cc2o1 | 39.4% (inactive)
21 | Brc1ccc(OCCOc2cccc(-n3cnnn3)c2)cc1 | 69.1% (active)
22 | Brc1ccc(-n2nc(-c3ccccc3)n[n+]2-c2nnn[n-]2)cc1 | 49.9% (inactive)
23 | CCN(C)CC1CCN(C(=O)CC2CCC(c3ccccc3)CC2)C1 (centres undefined) | -3.03% (inactive)
24 | N#CC(C#N)=Cc1ccc(-c2ccc(SC(F)F)cc2)o1 | -10.2% (inactive)
25 | CCCCN1CCC(COC(=O)c2cc(Cl)c(N)c3c2OCCO3)CC1 | 98.9% (active)

Row | Structure (SMILES) | inhibition
26 | Cc1nc(-c2ccc(Cl)cc2)nc(N2CCNCC2)c1C | 79.2% (active)
27 | Cn1nnnc1SCC(=O)Nc1ccc2oc3ccccc3c2c1 | 36.7% (inactive)
28 | CCCCNC(=O)CSc1nnc(Nc2ccc(CC)cc2)s1 | 45.2% (inactive)
29 | COCc1[nH]n2c(=O)c(Cl)c(C)nc2c1-c1ccc(C)cc1 | 98.7% (active)
30 | COc1ccc(C(=O)NCCCn2cccn2)cc1OC1CCN(C(C)=O)CC1 | 17.6% (inactive)
31 | Nc1[nH]n(-c2ccccc2)c(=O)c1N=Nc1cccc2ccccc12 | 56.7% (active)
32 | O=C(Nc1cc(F)ccc1F)c1ccc(NC(=O)C2CC2)s1 | 23.9% (inactive)
33 | O=S(=O)(Nc1cnc(-c2ccccc2)nc1)c1ccc(F)c(F)c1 | 58.3% (active)
34 | O=c1c2ccccc2nnn1Cc1ccc(Cl)cc1 | 103% (active)
35 | COc1ccccc1N1CCN(Cn2nc(C3COc4ccccc4O3)oc2=S)CC1 (centres undefined) | 49.9% (inactive)
36 | CN(CCC1CCCCO1)c1nncc(-c2ccccc2)n1 (centres undefined) | 52.4% (active)
37 | CCOC(=O)c1c(C)[nH]c(N=Nc2ccc3c(c2)OCO3)c1C | 104% (active)
38 | CCN(CC)c1cc(-c2ccccc2)nc(SCc2cccc(C(=O)O)c2)n1 | 8.57% (inactive)
39 | COc1ccc(NC(=O)Nc2cccc(-c3ccc(N4CCCC4)nn3)c2)cc1 | 66.1% (active)
40 | c1cnc(Sc2ccc3ccccc3c2)nc1 | 32.8% (inactive)
41 | CCCCn1c(=O)[nH]c(=O)c2c1nc(COC(=O)C1CC1)n2C | 12.4% (inactive)
42 | C=CCOc1cccc(C2c3c(oc4ccc(C)cc4c3=O)C(=O)N2c2nccs2)c1 (centres undefined) | 1.57% (inactive)
43 | CN(C)c1ccc(C=NC2=NN(c3ccccc3)CC2)cc1 | 90.3% (active)
44 | O=C(Nc1ccc(Oc2ccccc2)nc1)C1CCN(C(=O)C2=CCCC2)CC1 | 44% (inactive)
45 | CCOc1cc(S(=O)(=O)N2CCCCC2CC)ccc1Br (centres undefined) | -6.56% (inactive)
46 | Cc1cc(=O)[nH]c(-n2nc(-c3cccs3)cc2NC(=O)c2ccc(Br)o2)n1 | 97.5% (active)
47 | COc1ccc(NC(c2ccccn2)c2oc(CO)cc(=O)c2O)cc1 (centres undefined) | 84.2% (active)
48 | O=C(NCC(c1ccco1)N1CCc2ccccc21)C(=O)Nc1ccccc1[N+](=O)[O-] (centres undefined) | 5.43% (inactive)
49 | FC(F)(F)c1cccc(N2CCC(N=Cc3ccccc3C(F)(F)F)=N2)c1 | 50.2% (active)
50 | Fc1ccc(Cn2nnc3c(=S)nc[nH]c32)cc1 | 101% (active)

Row | Structure (SMILES) | inhibition
51 | CCC1c2ccsc2CCN1CC(=O)Nc1ccccc1C#N (centres undefined) | 39.9% (inactive)
52 | CCS(=O)(=O)c1ccc(-c2cccc(NS(=O)(=O)c3ccc(C)cc3C)c2)nn1 | 99.5% (active)
53 | COCC(=O)N1CCC(C(=O)Nc2cccc(-c3cccc(Cl)c3)c2)CC1 | inactive
54 | COC(=O)c1cnc(Nc2nc(C(N)Cc3ccc(Cl)cc3)cs2)nc1C(F)(F)F (centres undefined) | 85.1% (active)
55 | O=C(CCC(F)(F)F)N1CCCC(CCc2ccc(F)cc2F)C1 (centres undefined) | 66% (active)
56 | CCOc1ccc(NC(=O)N2CCC(Cc3ccc4c(c3)OCO4)CC2)cc1 | 64% (active)
57 | Cc1ccc(Cl)cc1N1CCN(C(=O)Nc2nncs2)CC1 | 2.42% (inactive)
58 | CC(C)c1ccc(C2N=C(N)Nc3nc4ccccc4n32)cc1 (centres undefined) | 13.8% (inactive)
59 | OCCNc1nc(-c2ccccc2)c2cc(Br)ccc2n1 | 3.07% (inactive)
60 | CC(C)(C)c1ccc(-c2csc(NC=C(C#N)C#N)n2)cc1 | 75.2% (active)
61 | Brc1ccc2nc(CSc3nc4ccccc4s3)cn2c1 | inactive
62 | COc1cccc(CN(C)C(=O)c2cc3ccccc3o2)c1OC | 39.1% (inactive)
63 | N#Cc1ccc(NC(=O)NCc2ccn(-c3ccccc3)n2)cc1 | 32.1% (inactive)
64 | NC(=S)Nc1ccc(F)c(Cl)c1 | 4.04% (inactive)
65 | Nc1c(C=C2C=C([N+](=O)[O-])C=C(Br)C2=O)c(=O)nc2sc(-c3ccccc3)nn12 | 45.7% (inactive)
66 | N#Cc1c(Cl)cccc1Oc1cccc(C(=O)O)c1 | 6.19% (inactive)
67 | O=C(Nc1cccc(-c2nc3c(s2)CCCC3)c1)C1CC1 | 7.39% (inactive)
68 | Cc1nn2c(-c3cccc(C(F)(F)F)c3)cc(C(=O)O)nc2c1-c1ccccc1 | 89.3% (active)
69 | CCc1ccc(N2C(=O)C3N=NN(Cc4cccc(C)c4)C3C2=O)cc1 (centres undefined) | 67.8% (active)
70 | CC(C)CC(=O)NCC1CCN(c2ccc(Cl)cc2)C1 (centres undefined) | 68.8% (active)
71 | Cc1ccc(NC(=O)N(C)Cc2cccc(F)c2)c(Cl)c1 | 9.23% (inactive)
72 | Cn1c2c(c3cc(-c4cccc5c4CCNC5)ccc31)CCCC2=O | 10.9% (inactive)
73 | COc1ccc(CN(Cc2ccco2)CC(O)COc2ccc(Cl)cc2)cc1 (centres undefined) | 6.76% (inactive)
74 | CCc1cc(=O)[nH]c(-n2nc(C)cc2NC(=O)c2ccccc2[N+](=O)[O-])n1 | 101% (active)
75 | O=C1NC(=S)SC1=Cc1cc(O)c(O)c(Cl)c1 | 88.3% (active)

Row | Structure (SMILES) | inhibition
76 | O=C(Nc1ccc(Oc2ccccc2)cc1)C1CC(=O)N(C2CC2)C1 (centres undefined) | 66.1% (active)
77 | CC(=O)NC(c1ccccc1)(c1ccccc1)C(F)(F)F | 7.55% (inactive)
78 | Nc1ccc2c(c1)C(=O)NCC2 | 61.7% (active)
79 | CC(C)CSc1n[nH]c(=S)s1 | 100% (active)
80 | C(=Nn1c(-c2ccc3c(c2)OCCO3)csc1=NC1CCCCC1)c1cccnc1 | 9.36% (inactive)
81 | COc1cccc(-c2ccc(NC(=O)C3CCCN(Cc4nccs4)C3)cc2)c1 (centres undefined) | 48.2% (inactive)
82 | COC(=O)c1cc(-c2ccc(C)cc2)on1 | 88.9% (active)
83 | CCN(CC)CCN(C(=O)c1ccnn1CC)c1nc2c(C)c(Cl)ccc2s1 | 38.3% (inactive)
84 | CCCc1ccc(S(=O)(=O)Nc2ccc(F)cc2C(=O)O)cc1 | -3.59% (inactive)
85 | O=C(CC[N+](=O)[O-])OC[C@H]1O[C@@H](O)[C@H](OC(=O)CC[N+](=O)[O-])[C@@H](OC(=O)CC[N+](=O)[O-])[C@@H]1OC(=O)CC[N+](=O)[O-] | 82.8% (active)
86 | Cc1nn2c(-c3ccccc3Cl)cc(C(=O)O)nc2c1-c1ccccc1 | 71.1% (active)
87 | Fc1ccc(OCc2nnc3sc(C4CC4)nn23)cc1 | 67% (active)
88 | Cc1cc(=O)[nH]c(Nc2nc(C)c3cc(C)c(C)cc3n2)n1 | -34.5% (inactive)
89 | O=C1c2ccccc2S(=O)(=O)N1Cc1ccccc1Oc1ccccc1 | 8.36% (inactive)
90 | CCN(C)c1cc(N2CCN(Cc3cc4ccccc4n3C)CC2)ncn1 | 49.3% (inactive)
91 | CCC(CNC(=O)/C=C/c1sccc1C)c1ccccc1 (centres undefined) | 28.2% (inactive)
92 | COc1ccc(NC(=O)c2sc(=O)n(CCOc3ccc(F)cc3)c2C)cc1OC | 27.4% (inactive)
93 | CC(C)(C)C(=O)Nc1nnc(-c2ccc3c(c2)CCCC3)o1 | 92.3% (active)
94 | N#Cc1cccc(C(=O)NCc2cccc(-c3ncc(-c4ccc(F)cc4)[nH]3)c2)c1 | 81.2% (active)
95 | CC(Cc1ccccc1F)NCc1noc(-c2ccc3c(c2)OCO3)n1 (centres undefined) | 59.5% (active)
96 | Cc1cc(I)ccc1N | 83.3% (active)
97 | Fc1ccc(N2CCN(C[C@H]3CN4CC[C@H]3C[C@@H]4CNC(=S)Nc3ccc(-n4cccn4)cc3)CC2)cc1 | 95.6% (active)
98 | CC1(C)OC(=O)C(=CNc2ccc3ccccc3c2)C(=O)O1 | 20.6% (inactive)
99 | Oc1ccc(C2=CCN(c3nnc(Br)s3)CC2)cc1 | 95.1% (active)
